The values that follow come from PubChem BioAssay.

Experiment [1] can be described thus: resazurin metabolic signal in HepG2 cells – cell-based, resazurin fluorescence, 24 h, PK04 Diversity Set, profiling panel (AID 1172). Also: test concentration not given here. The conditions noted are these: HepG2 viability, higher = more signal. (In general: Alamar Blue is a resazurin reagent that responds to reducing activity.)
Experiment [2] in a line: budding yeast growth changes without added modifier – OD600, strain BY4716, 24 h, basal condition, primary screen (AID 1173). The conditions noted are these: S. cerevisiae BY4716 growth, OD600, 24 h; higher = more signal, called active from +8 up or from −8 down.
A short description of experiment [3]: viability profiling in MM1S myeloma cells – cell-based, resazurin fluorescence, basal, 24 h, PK04 Diversity Set, profiling panel (AID 1174).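 Also: MM1S multiple myeloma cell line; test concentration not given here.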 The conditions noted are these: higher = more signal, called active from +8 up or from −8 down.
The target of experiment [4] is Dihydroorotate dehydrogenase (quinone), mitochondrial (Plasmodium falciparum (isolate 3D7)) (UniProt Q08210). As to the kind of experiment: inhibition of P. falciparum DHODH – biochemical, C-terminal His tag, absorbance 600 nm, primary screen (AID 1175).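 Also: recombinant parasite enzyme with a five histidine tag at its C terminus; test concentration not given here.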 The conditions noted are these: PfDHODH enzyme, DCIP absorbance 600 nm; higher = more signal, called active from +8 up or from −8 down.
Dihydroorotate dehydrogenase (quinone), mitochondrial (Plasmodium falciparum (isolate 3D7)), sequence (Q08210 whole entry, looked up): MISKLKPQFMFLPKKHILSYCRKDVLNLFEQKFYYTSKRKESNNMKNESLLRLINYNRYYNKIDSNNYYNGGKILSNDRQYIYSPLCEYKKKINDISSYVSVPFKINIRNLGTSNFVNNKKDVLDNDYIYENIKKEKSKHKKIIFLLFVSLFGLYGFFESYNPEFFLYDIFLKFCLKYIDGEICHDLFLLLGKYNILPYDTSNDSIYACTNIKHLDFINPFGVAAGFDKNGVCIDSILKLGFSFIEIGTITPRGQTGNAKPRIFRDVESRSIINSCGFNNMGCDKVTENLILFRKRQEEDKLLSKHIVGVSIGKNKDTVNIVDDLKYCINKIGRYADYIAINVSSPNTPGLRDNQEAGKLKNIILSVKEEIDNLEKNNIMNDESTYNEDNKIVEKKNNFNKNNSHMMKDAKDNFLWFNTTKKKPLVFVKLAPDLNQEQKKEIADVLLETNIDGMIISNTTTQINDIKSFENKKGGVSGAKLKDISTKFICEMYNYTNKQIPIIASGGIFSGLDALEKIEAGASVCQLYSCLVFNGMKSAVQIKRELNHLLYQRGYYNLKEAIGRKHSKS

Experiment [5] in a line: inhibition of PAO1 biofilm formation – strain PAO1, LB-PBS medium, absorbance 600 nm, primary screen (AID 1176). Also: test concentration not given here. The conditions noted are these: P. aeruginosa PAO1 growth/biofilm, A600, 12 h; higher = more signal.
Experiment [6] can be described thus: growth modulation of vineyard yeast isolate – strain RM11-1a, OD600, basal, 24 h, primary screen (AID 1177).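 Also: cultures grown under basal conditions with no added stressor; test concentration not given here.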 The conditions noted are these: S. cerevisiae RM11-1a growth, OD600, 24 h; higher = more signal, called active from +8 up or from −8 down.
A short description of experiment [7]: growth of efflux-deficient E. coli DRC39 – strain DRC39, OD650, 24 h, E. coli filamentation inducers, primary screen (AID 1178).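 Also: growth measured as culture turbidity by optical density at 650 nm; test concentration not given here.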 The conditions noted are these: E. coli DRC39 acrAB, higher = more signal, called active from +8 up or from −8 down.
Experiment [8] is described as follows: growth of efflux-deficient E. coli DRC39 – strain DRC39, OD650, 48 h, E. coli filamentation inducers, primary screen (AID 1179).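 Also: screen aims at cell division blockers that make cells filament.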 The conditions noted are these: E. coli DRC39 delta-acrAB growth, higher = more signal, called active from +8 up or from −8 down.
Experiment [9] in a line: viability profiling in RPMI8226 myeloma cells – cell-based, resazurin fluorescence, basal, 24 h, PK04 Diversity Set, profiling panel (AID 1180).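 Also: RPMI8826 multiple myeloma cell line at 5000 cells per well; test concentration not given here.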 The conditions noted are these: higher = more signal.
For experiment [10], the target named is E3 ubiquitin-protein ligase XIAP (Homo sapiens) (UniProt P98170). Kind of experiment: small molecules binding XIAP protein – biophysical, small-molecule microarray, fluorescence 635 nm, primary screen (AID 1181).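 Also: score merges 667 nm emission and signal to noise over triplicate slides.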 The conditions noted are these: higher = more signal.
E3 ubiquitin-protein ligase XIAP (Homo sapiens), sequence (P98170 whole entry, looked up): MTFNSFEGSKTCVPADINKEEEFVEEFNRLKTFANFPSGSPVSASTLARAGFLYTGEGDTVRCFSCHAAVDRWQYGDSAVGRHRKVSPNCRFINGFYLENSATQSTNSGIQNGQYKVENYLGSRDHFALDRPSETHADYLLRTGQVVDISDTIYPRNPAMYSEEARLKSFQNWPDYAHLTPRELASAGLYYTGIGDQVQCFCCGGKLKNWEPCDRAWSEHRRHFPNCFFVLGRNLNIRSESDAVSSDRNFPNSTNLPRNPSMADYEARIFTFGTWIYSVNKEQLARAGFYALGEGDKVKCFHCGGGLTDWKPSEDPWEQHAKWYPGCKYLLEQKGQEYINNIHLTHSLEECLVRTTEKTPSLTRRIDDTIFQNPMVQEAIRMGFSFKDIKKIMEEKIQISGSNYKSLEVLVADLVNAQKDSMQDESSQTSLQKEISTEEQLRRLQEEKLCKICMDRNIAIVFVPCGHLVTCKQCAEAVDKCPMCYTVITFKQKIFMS

The source made the active and inactive calls. Unless noted, no rule for the calls is given here.

`C#CCN(C(=O)OC(C)(C)C)[C@H](CO)c1ccccc1`: the z-score in [1] was 0.739; in experiment [2], -7.87 (inactive); in [3], -0.351 (inactive); in experiment [5] it was -0.234 (inactive); in [6], -0.184 (inactive); in experiment [7] it was 0.47 (inactive). Also, the figures for the z-score in experiment [8] and in [9] were -0.652 (inactive) and -0.336, respectively. For the same molecule, the figures for the composite z-score in experiment [4] and in experiment [10] were -0.2 (inactive) and -0.005, respectively.

In the case of `C=CCNC(=O)[C@@H]1[C@H]2C(=O)O[C@H](c3ccccc3)[C@H](c3ccccc3)N2[C@H](c2ccc(O)cc2)[C@@]12C(=O)N(C(=O)OCCOC)c1ccc(C#CCC(C(=O)OC)C(=O)OC)cc12`, the z-score is 0.475 in experiment [1]; -0.17 (inactive) in [2]; 0.716 (inactive) in experiment [3]; 0.089 (inactive) in experiment [5]; 1.88 (inactive) in experiment [6]; 1.09 (inactive) in experiment [7]. For the same molecule, the results for the z-score in experiment [8] and in [9] were 0.666 (inactive) and -1.73, respectively. Besides, the composite z-score in experiment [4] is -2.5 (inactive); in experiment [10], 0.0859.

For `COC(=O)[C@@]1(Cc2ccc(F)cc2)[C@H]2c3cc(C(=O)N(C)C)n(Cc4ccsc4Br)c3C[C@H]2CN1C(=O)c1ccccc1`, the z-score in [1] was -1.05; in experiment [2] it was 1.08 (inactive); in experiment [3], -1.36 (inactive); in experiment [5], 1 (inactive); in experiment [6], 0.47 (inactive); in [7], -1.52 (inactive). Besides, the values for the z-score in experiment [8] and in experiment [9] were -0.85 (inactive) and -2.7, respectively. Also, the composite z-score in experiment [4] is -0.713 (inactive); in experiment [10] it was 0.447.

As to `C=C(C(=O)CC[C@@H](OC(=O)c1ccccc1-c1ccccc1C(=O)O)c1cccc(OCCO)c1)C(C)C`, the z-score in experiment [1] is 0.821; in experiment [2], -1.96 (inactive); in experiment [3], 1 (inactive); in experiment [5], 0.661 (inactive); in [6], -0.364 (inactive); in experiment [7], 0.546 (inactive). The z-score is 0.332 (inactive) in experiment [8] and 1.82 in [9]. Besides, the composite z-score in experiment [4] was -1.26 (inactive); in experiment [10], 0.112.

Regarding `CC(C)N1CC=CC23O[C@@H]4/C=C\CCCOC(=O)C4[C@H]2C(=O)N(C(C)CO)[C@@H]3C1=O` (stereo not given in full), the z-score in experiment [1] is 0.876; in experiment [2] it was -1.69 (inactive); in experiment [3], 0.832 (inactive); in experiment [5] it was 0.0126 (inactive); in experiment [6] it was 0.14 (inactive); in experiment [7] it was 1.1 (inactive). In addition, the results for the z-score in experiment [8] and in [9] were 0.906 (inactive) and 0.734, respectively. Also, the composite z-score was -0.555 (inactive) in experiment [4] and -0.102 in [10].

Take `COc1cc2c(cc1OC)CN(C(=O)[C@@H]1[C@H]3C(=O)O[C@H](c4ccccc4)[C@H](c4ccccc4)N3[C@H](c3ccc(O)cc3)[C@@]13C(=O)Nc1ccc(C#CC4=CCCCC4)cc13)CC2`: the z-score in [1] was 0.192; in experiment [2], 0.45 (inactive); in experiment [3], 0.466 (inactive); in experiment [5] it was 0.297 (inactive); in [6], 1.48 (inactive); in [7], -0.0342 (inactive). Besides, the z-score in [8] is 0.675 (inactive); in [9], 0.233. Also, the composite z-score in [4] was -0.151 (inactive); in experiment [10], -0.0108.

On to `COCCCNC(=O)[C@]1(Cc2ccccc2N=[N+]=[N-])N=C(c2ccc(OCCCO)cc2)O[C@@H]1c1ccccc1`, for which the z-score in experiment [1] was 0.83; in experiment [2], -0.591 (inactive); in experiment [3], -1.25 (inactive); in experiment [5] it was -0.444 (inactive); in [6], -0.029 (inactive); in experiment [7], 2.99 (inactive). Besides, the z-score in experiment [8] is 0.26 (inactive); in experiment [9], -0.953. Besides, the figures for the composite z-score in experiment [4] and in [10] were -0.28 (inactive) and 0.267, respectively.

Consider `COc1cc2c(cc1O)C(C)N(Cc1sc3ccccc3c1Cl)CC2` (stereo not given), for which the z-score in experiment [1] was 0.311; in experiment [2], -0.961 (inactive); in experiment [3], 0.0446 (inactive); in experiment [5] it was 0.668 (inactive); in [6], -0.123 (inactive); in [7], 1.14 (inactive). In addition, the z-score in experiment [8] is 0.717 (inactive); in experiment [9], -0.0875. For the same molecule, the values for the composite z-score in experiment [4] and in experiment [10] were -2.64 (inactive) and -0.148, respectively.

For the molecule `CC(C)(C)OC(=O)CC[C@@]1(C(N)=O)N=C(c2ccc(OCCCO)cc2)O[C@@H]1c1ccccc1CN=[N+]=[N-]`, the z-score is 0.372 in experiment [1]; -0.0901 (inactive) in [2]; -0.599 (inactive) in experiment [3]; 0.122 (inactive) in experiment [5]; 0.0861 (inactive) in experiment [6]; -0.0622 (inactive) in experiment [7]. Besides, the z-score is 0.131 (inactive) in [8] and -0.17 in experiment [9]. The composite z-score in [4] is -1 (inactive); in [10] it was 0.119.

Take `CC(C)[Si]1(C(C)C)OCc2cc(-c3ccc(-c4ccc(Cl)c(Cl)c4)o3)nc(-c3ccc(Oc4ccccc4)cc3)c21`: the z-score was -0.213 in [1]; -3.1 (inactive) in experiment [2]; -0.0996 (inactive) in experiment [3]; 0.574 (inactive) in experiment [5]; 1.95 (inactive) in experiment [6]; 0.223 (inactive) in [7]. In addition, the z-score in experiment [8] is -0.262 (inactive); in experiment [9], -0.133. Besides, the values for the composite z-score in [4] and in experiment [10] were 0.936 (inactive) and 0.114, respectively.

As for `COC(=O)C(CC#Cc1ccc2c(c1)[C@]1(C(=O)N2)[C@H](C(=O)NC[C@H](O)c2ccccc2)[C@H]2C(=O)O[C@H](c3ccccc3)[C@H](c3ccccc3)N2[C@@H]1c1ccc(O)cc1)C(=O)OC`, the z-score in experiment [1] is 0.155; in experiment [2], 0.455 (inactive); in [3], 0.515 (inactive); in experiment [5], 1.05 (inactive); in experiment [6] it was 0.518 (inactive); in experiment [7] it was -0.196 (inactive). For the same molecule, the results for the z-score in experiment [8] and in experiment [9] were -0.556 (inactive) and -0.464, respectively. In addition, the composite z-score in [4] is -5.06 (inactive); in experiment [10] it was 0.076.

With `COc1ccc(CCNC(=O)[C@@H]2c3ccccc3C(=O)N(C(C)C)[C@H]2c2ccc(CO)cc2)cc1`, the z-score was 0.862 in experiment [1]; -0.313 (inactive) in experiment [2]; 1.35 (inactive) in [3]; -0.935 (inactive) in experiment [5]; 0.326 (inactive) in experiment [6]; 0.364 (inactive) in [7]. The z-score is 0.246 (inactive) in experiment [8] and 1.53 in experiment [9]. Moreover, the composite z-score in experiment [4] was 0.261 (inactive); in [10] it was -0.178.

On to `COC(=O)[C@@]1(Cc2ccccc2)[C@H]2c3cc(C(=O)N(C)C)n(Cc4ccc(Cl)c(C(F)(F)F)c4)c3C[C@H]2CN1C(=O)c1ccccc1`, for which the z-score in [1] is -1.83; in experiment [2] it was 2.32 (inactive); in [3] it was -2.53 (inactive); in experiment [5], 1.43 (inactive); in experiment [6], 1.37 (inactive); in experiment [7] it was -1.4 (inactive). Also, the results for the z-score in [8] and in [9] were -0.744 (inactive) and -2.95, respectively. Also, the composite z-score in [4] is 0.46 (inactive); in experiment [10] it was 0.331.
